# Shown are actives, neighbours in structure and some others; about 4.5% of the full set was active somewhere.
# DAX1 inh-1: NR0B1 (DAX1) inhibition | P51843 | HEK293 Gal4-DAX1 luciferase reporter, luminescence | inhibition, % at 6.75 µM | hit rate 0.99% among 340,000;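 active = inhibition above the mean over all tested compounds plus 3 SD, cut at about 4.2% in these data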;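 also: 0% = DAX1-transfected cells with DMSO and 100% = empty-vector control cells with DMSO; inhibition shows as a rise in luminescence from relieved DAX1 repression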
# Target sequence (P51843 207-470 limits assumed): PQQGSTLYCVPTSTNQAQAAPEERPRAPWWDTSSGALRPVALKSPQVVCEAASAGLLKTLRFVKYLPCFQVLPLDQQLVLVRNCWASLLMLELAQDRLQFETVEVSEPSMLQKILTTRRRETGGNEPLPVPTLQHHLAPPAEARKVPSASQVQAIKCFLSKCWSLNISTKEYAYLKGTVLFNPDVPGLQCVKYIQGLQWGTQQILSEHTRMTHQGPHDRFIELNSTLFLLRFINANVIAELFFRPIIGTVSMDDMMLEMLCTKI
# GAA850 FXN act: increases GAA850 frataxin promoter reporter activity; HEK293 lucGAA850 FXN promoter luciferase reporter, 24 h; percent of 10 µM SAHA response; activation, % at 6 µM; hit rate 0.56% among 360,000; AID 540364;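 active = activation above the average of all compounds screened plus 3 SD, cutoff fixed separately per campaign, cut at about 7.5% in these data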;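 also: 0% = DMSO wells and 100% = 10 µM SAHA wells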
# DAX1 inh-2: inhibitors of DAX1 repression of SF-1 activated StAR promoter | HEK293T StAR-luciferase reporter, SF-1/DAX-1 repression relief | inhibition, % at 6.8 µM | hit rate 1.1% among 370,000;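 active = inhibition above the mean over all tested compounds plus 3 SD, cut at about 3.6% in these data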;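 also: 0% = DAX-1 cells with DMSO and 100% = cells lacking DAX-1 with DMSO; higher inhibition means more luminescence from relief of DAX-1 repression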
# ssDAF-12 act: activates DAF-12 receptor from parasite S. stercoralis | HEK293 ssDAF-12/GRIP1 lit1-tk-luc reporter, luminescence; % of 3 µM dafachronic acid response | activation, % at 6.8 µM | hit rate 1% among 370,000;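 active = activation above the mean over all tested compounds plus 3 SD, cut at about 0.9% in these data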;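 also: 0% = DMSO-only wells and 100% = 3 µM delta7-dafachronic acid wells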
# hgDAF12 agonist: activates the H. glycines DAF-12 receptor ligand-binding domain | activation, % at 6.8 µM | hit rate 1.8% among 370,000 | HEK293 GAL4-hgDAF12 UAS-luciferase reporter, agonist luminescence; normalized to butyrate control | AID 687014;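 active = activation above a cutoff set at the mean of all screened compounds plus 3 SD, cut at about 10% in these data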;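 also: 0% = DMSO wells and 100% = sodium butyrate wells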
# hcDAF-12 act: activates DAF-12 receptor from parasite H. contortus | HEK293 hcDAF-12 lit1-tk-luc reporter, luminescence; 0% DMSO, 100% Δ7-dafachronic acid | activation, % at 6.8 µM | hit rate 1.4% among 370,000;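 active = activation above the mean of all tested compounds plus 3 SD, cut at about 5.5% in these data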;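 also: 100% = response to 3 µM Δ7-dafachronic acid high control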
# GAA30 FXN cntr: activates GAA30 frataxin promoter, counter-screen for GAA850 activators; shares compounds with GAA850 FXN act; HEK293 lucGAA30 FXN promoter luciferase, 24 h; DMSO = 0%, 5 µM ipriflavone = 100%; activation, % at 6 µM; hit rate 66% among 1,900;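 active = mean activation above the mean of solvent-only control wells plus 3 SD, cut at about 22% in these data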;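 also: counterscreen of GAA850 promoter hits where activity marks nonselective or luminescence artifacts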
# GAA850 confirm: confirmation of GAA850 frataxin (FXN) promoter activators. activation, % at 6 µM. shares compounds with GAA850 FXN act. HEK293 lucGAA850 FXN promoter luciferase reporter, 24 h; 100% = activation by SAHA. hit rate 86% among 1,900;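 active = mean activation above a set limit taken from the primary screen, cut at about 8% in these data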;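 also: 0% = DMSO wells and 100% = 10 µM SAHA wells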
# DAX1 conf: NR0B1 (human) inhibition, confirmation. shares compounds with DAX1 inh-2. AID 652134. HEK293T StAR-promoter luciferase reporter, SF-1/DAX-1 repression. hit rate 87% among 2,400. inhibition, % at 6.8 µM;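 active = inhibition above the average of every tested compound plus 3 SD, cut at about 3.8% in these data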;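 also: 0% = DAX-1 cells with DMSO and 100% = no DAX-1 control cells with DMSO; active compounds raise luminescence by relieving repression of the StAR reporter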
# SF1 AF2mut Luc: nonselective inhibitor or artifact in SF-1 mutant DAX1 counter-screen | hit rate 78% among 2,400 | HEK293 StAR-luciferase, SF-1 AF2 mutant, luminescence | shares compounds with DAX1 inh-2 | inhibition, % at 6.8 µM;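 active = inhibition above the mean of all tested compounds plus 3 SD, cut at about 3% in these data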;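 also: 0% = DAX-1 transfected cells with DMSO and 100% = cells without DAX-1 with DMSO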
# LXRb hcDAF ctr: activates human LXR-beta, counter-screen for hcDAF-12 agonists; shares compounds with hcDAF-12 act; AID 743027; 3,400 tested, under 10 active; activation, % at 6.8 µM; HEK293 Gal4-LXR tk-luc reporter, luminescence, 24 h; normalized: DMSO 0%, positive control 100%;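 active = mean percent activation of the reporter above a cutoff set as the average over tested compounds plus their standard deviation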
# Target sequence (P55055 whole entry, looked up, the tested form may be a part): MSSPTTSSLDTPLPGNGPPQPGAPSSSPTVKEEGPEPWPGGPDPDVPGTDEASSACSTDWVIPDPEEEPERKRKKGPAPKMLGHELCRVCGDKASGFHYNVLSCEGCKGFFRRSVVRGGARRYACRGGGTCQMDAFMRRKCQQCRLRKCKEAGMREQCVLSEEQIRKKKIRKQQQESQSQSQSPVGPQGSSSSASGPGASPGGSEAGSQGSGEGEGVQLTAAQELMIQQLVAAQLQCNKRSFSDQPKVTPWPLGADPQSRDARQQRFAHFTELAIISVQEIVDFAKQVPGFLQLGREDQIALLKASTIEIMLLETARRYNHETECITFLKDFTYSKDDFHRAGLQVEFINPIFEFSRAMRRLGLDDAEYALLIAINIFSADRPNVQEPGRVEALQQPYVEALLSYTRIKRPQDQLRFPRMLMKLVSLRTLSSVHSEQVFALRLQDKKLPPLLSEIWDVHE
# hcDAF12 conf: hcDAF-12 agonism, confirmation assay; shares compounds with hcDAF-12 act; HEK293 hcDAF-12 lit1-tk-luc reporter, luminescence; % of Δ7-dafachronic acid response; activation, % at 6.8 µM; hit rate 61% among 3,400;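 active = mean activation across triplicate tests above the threshold derived from the earlier primary screen, cut at about 5.5% in these data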;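 also: 0% = DMSO only wells and 100% = 3 µM Δ7-dafachronic acid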
# * hit, by the source's call; . = not tested or not shown; ! = not confirmed by another sample.
SMILES,DAX1 inh-1,GAA850 FXN act,DAX1 inh-2,ssDAF-12 act,hgDAF12 agonist,hcDAF-12 act,GAA30 FXN cntr,GAA850 confirm,LXRb hcDAF ctr,hcDAF12 conf,others
O=C1[C@H]2[C@@H](c3ccc(Cl)cc3)N3C(=O)N(c4cccc(Br)c4)C(=O)[C@@]3(Cc3ccc(Cl)cc3)[C@H]2C(=O)N1C1CCCCC1,2,7,0,-1,-2,0,.,.,.,.,
COC(=O)c1ccc(-c2nc3cc(N)ccc3o2)cc1,-3,-11,-1,-2,-5,-3,.,.,.,.,
COC(C(=O)N/N=C(\C)c1ccc(C)cc1)c1ccccc1 (stereo unspecified),-1,1,-1,-2,-1,-1,.,.,.,.,
Cc1ccc(-c2nnc(-c3ccc4ccccc4c3)o2)cc1,2,5,1,0,7,3,.,.,.,.,
Cc1nc(NC(=O)c2ccccc2[N+](=O)[O-])sc1C(=O)N(C)C,1,-1,0,-2,0,-3,.,.,.,.,
C=CC[C@H]1c2ccccc2[C@H]2N3N=Cc4ccccc4[C@H]3[C@H](CCCC)C(=O)N2N1C(=O)NCc1ccccc1,.,.,-1,-1,-1,0,.,.,.,.,
Cn1c(NC(=S)Nc2ccccc2)nc2ccccc21,0,8.2*,2,1,11*,7.9*,85*,27*,1,5,
O=C(/C=C\c1ccccc1OC(=O)c1ccccc1F)c1cc2ccccc2o1,5.3*,10*,1,1,10,7.3*,94*,29*,1,5.9*,
O=C(Cc1nc2ccccc2[nH]c1=O)c1ccccc1,1,8.8*,2,1.2*,11*,8.1*,140*,53*,2,9.9*,
COCCCNc1nc2c(-c3ccc(C)cc3)nnn2c2ccccc12,2,7.7*,1,3.6*,12*,8.0*,92*,39*,0,8.0*,
Fc1cccc(F)c1/C=C/c1ccc2ccccc2n1,-1,8.0*,5.7*,2.7*,20*,23*,108*,34*,2,23*,DAX1 conf=16*;SF1 AF2mut Luc=8.4*
COCC(=O)Nc1nnc(-c2ccc(C(C)(C)C)cc2)s1,4,8.3*,4.8*,0,19*,10*,124*,37*,1,6.2*,DAX1 conf=14*;SF1 AF2mut Luc=7.4*
CCCCNC(=O)C[C@H]1C[C@@]2(C(=O)OC)C(=C[C@H](COCc3ccccc3)O[C@@H]2C)N(Cc2ccco2)C1=O,.,.,-2,-2,0,-2,.,.,.,.,
OC[C@@H]1CC[C@@H]2O[C@H](CCc3ccc(-c4ccc(F)cc4)cc3)[C@@H](n3cc(C4CC4)nn3)C[C@@H]2O1,.,.,-1,-2,-2,-1,.,.,.,.,
COc1cc2c(cc1NC(=O)C1CCCO1)oc1ccccc12 (stereo unspecified),1,8.6*,3,2.3*,15*,12*,109*,31*,1,17*,
COc1ccc(-c2cn3ccccc3n2)cc1OC,2,7.9*,2,3.1*,11*,13*,146*,44*,1,13*,
O=C(CSc1nnc(-c2ccccc2)n1-c1ccc(Cl)cc1)c1ccc(Cl)cc1,.,.,0,-1,-3,-2,.,.,.,.,
O=S(=O)(Nc1nc2ccccc2nc1N1CCN(c2ccccc2)CC1)c1ccc(F)cc1,-1,8.0*,0,1,0,8.3*,18,9.7*,0,5,
CC(C)(C)OC(=O)N1CCC[C@@H]1C(=O)N1CCC[C@H]1C(=O)NCc1ccccc1,.,.,0,-1,-1,0,.,.,.,.,
CCOC(=O)CC[C@@H]1CC[C@]2(CCCN(S(=O)(=O)c3ccccc3)C2)O1,.,.,0,-1,2,-3,.,.,.,.,
COc1ccc2oc(=Nc3ccccc3)c(-c3nc4ccccc4[nH]3)cc2c1,1,7.9*,5.0*,3.8*,21*,22*,109*,39*,1,8.0*,DAX1 conf=3.7*;SF1 AF2mut Luc=2
Cc1cc(C)c2c(N)c3cccc(C)c3nc2n1,2,8.0*,2,1.7*,4,10*,12,143*,2,31*,
Cc1ccc(-c2noc(-c3ccccc3F)n2)cc1,2,8.1*,3.7*,2.1*,12*,17*,135*,45*,2,13*,
Cc1ccc(C2C3=C(CC(C)(C)CC3=O)NC3=C2C(=O)c2ccccc23)cc1 (stereo unspecified),-2,-2,-1,-2,-2,0,.,.,.,.,
Clc1ccccc1/C=N/NC1=Nc2cccc3cccc1c23,4.3*,9.7*,4.6*,2.8*,18*,16*,84*,39*,1,15*,DAX1 conf=18*;SF1 AF2mut Luc=8.0*
SMILES,DAX1 inh-1,GAA850 FXN act,DAX1 inh-2,ssDAF-12 act,hgDAF12 agonist,hcDAF-12 act,GAA30 FXN cntr,GAA850 confirm,LXRb hcDAF ctr,hcDAF12 conf,others
Cc1nc2c(-c3ccccc3)cnn2c(N2CCOCC2)c1C,3,8.3*,3,0,13*,12*,127*,44*,1,9.0*,
COc1ccc(CCC[C@H](CCC(=O)N(c2ccccc2)c2ccccc2)CCc2ccccc2)cc1,.,.,-1,-1,1,-3,.,.,.,.,
Nc1c2ccccc2nc2ccccc12,3,13*!,0,2.6*,5,14*,-16,94*,1,25*,
Cc1ccnc(NC(=O)CNC(=O)COc2ccccc2)c1,2,7.9*,7.6*,0.9*,9,3,100*,40*,.,.,DAX1 conf=7.2*;SF1 AF2mut Luc=4.0*
Cc1cc2[nH]c3c(c[n+](C)c4ccccc34)c2cc1C,0,10*,-1,1.0*,6,14*,-14,95*,2,10*,
CN1c2ccccc2Oc2nnc(Cl)cc21,1,2,1,-1,-1,-2,.,.,.,.,
NC(=O)C1CCN(c2ncc(Br)s2)CC1,.,.,.,-1,1,1,.,.,.,.,
